Data as given in PubChem BioAssay (EPA / NIEHS).
Active and inactive are the calls of the source. The calls were made as follows: active = hit-call score of the fitted dose curve at least 0.9, where 1 is the maximum; inactive = score below 0.9.

read-out: Tissue plasminogen activator (tPA), PLAT (gene 5327); assay: BSK_BE3C_tPA: BioMAP Diversity Plus: BE3C Assay for Tissue plasminogen activator (tPA) Biomarker Activity (AID 2283041); conditions: primary human bronchial epithelial cells; actives raise or lower the signal;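 as to outcome: tPA level quantified by ELISA one day after compound addition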
How it was run: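 Primary human bronchial epithelial cells in the BE3C system, exposed to compound for 24 h. tPA was quantified by ELISA; DMSO served as baseline, with gain or loss of signal fitted. Cytotoxicity checked in parallel cultures by SRB total-protein staining.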

Row | Compound | outcome | AC50
1 | Cc1c(COC(=O)[C@@H]2[C@H](/C=C(\Cl)C(F)(F)F)C2(C)C)cccc1-c1ccccc1 | inactive | 
2 | O=c1n(Cl)c(=O)n(Cl)c(=O)n1Cl | inactive | 
3 | CC1(C)CCC(=Cc2ccc(Cl)cc2)C1(O)Cn1cncn1 (stereo unspecified) | inactive | 
4 | COC(=O)N(C(=O)N1CO[C@@]2(C(=O)OC)Cc3cc(Cl)ccc3C2=N1)c1ccc(OC(F)(F)F)cc1 | inactive | 
5 | CC1(C)CON(Cc2ccccc2Cl)C1=O | inactive | 
6 | Cn1c(-c2ccccc2)cc(-c2ccccc2)[n+]1C | inactive | 
7 | COC(=O)NC(=S)Nc1ccccc1NC(=S)NC(=O)OC | inactive | 
8 | N#CN=C1SCCN1Cc1ccc(Cl)nc1 | inactive | 
9 | CS(=O)(=O)c1cc(C(F)(F)F)ccc1C(=O)c1cnoc1C1CC1 | inactive | 
10 | COP(=S)(OC)SCn1nnc2ccccc2c1=O | inactive | 
11 | CCSC(=O)N1CCCCCC1 | inactive | 
12 | O=C(O)c1c(Cl)ccc2cc(Cl)cnc12 | inactive | 
13 | CCCCOCN(C(=O)CCl)c1c(CC)cccc1CC |  | 36.9 µM (active)
14 | CC(C)N1C(=O)c2ccccc2NS1(=O)=O | inactive | 
15 | CCCCC(O)(Cn1cncn1)c1ccc(Cl)cc1Cl (stereo unspecified) | inactive | 
16 | COCC(C)N(C(=O)CCl)c1c(C)csc1C (stereo unspecified) | inactive | 
17 | CC1(C)C(C=C(Cl)Cl)C1C(=O)OC(C#N)c1cccc(Oc2ccccc2)c1 (stereo unspecified) | inactive | 
18 | CCOP(=S)(OCC)Oc1nc(Cl)n(C(C)C)n1 | inactive | 

Row | Compound | outcome | AC50
19 | COP(=O)(OC)O/C(C)=C/C(=O)N(C)C | inactive | 
20 | CCN(CC)c1nc(C)cc(OP(=S)(OC)OC)n1 | inactive | 
21 | Cc1cc(C)nc(Nc2ccccc2)n1 | inactive | 
22 | O=P(O)(O)CCCl | inactive | 
23 | CC(C)(C)C(=O)C(Oc1ccc(Cl)cc1)n1cncn1 (stereo unspecified) | inactive | 
24 | C=C(C)CN(CC)c1c([N+](=O)[O-])cc(C(F)(F)F)cc1[N+](=O)[O-] | inactive | 
25 | C=CCOC(=O)C(C)(C)OC(=O)c1cc(-n2c(=O)cc(C(F)(F)F)n(C)c2=O)ccc1Cl | inactive | 
26 | CCN(CC)C(=O)C(C)Oc1cccc2ccccc12 (stereo unspecified) | inactive | 
27 | COCc1cnc(C2=NC(C)(C(C)C)C(=O)N2)c(C(=O)O)c1 (stereo unspecified) | inactive | 
28 | O=C1C2CC=CCC2C(=O)N1SC(Cl)(Cl)Cl (stereo unspecified) |  | 11.4 µM (active)
29 | CCCC(=NOCC)C1=C(O)CC(CC(C)SCC)CC1=O (stereo unspecified) | inactive | 
30 | CO/N=C(/C1=NOCCO1)c1ccccc1Oc1ncnc(Oc2ccccc2Cl)c1F | inactive | 
31 | CC(C)Oc1cccc(NC(=O)c2ccccc2C(F)(F)F)c1 | inactive | 
32 | CC(C)C1(C)N=C(c2ncccc2C(=O)O)NC1=O (stereo unspecified) | inactive | 
33 | COCC(=O)N(c1c(C)cccc1C)C(C)C(=O)OC (stereo unspecified) | inactive | 
34 | CC(C)N1C(=O)N(c2ccccc2)CSC1=NC(C)(C)C | inactive | 
35 | CCNP(=S)(OC)O/C(C)=C/C(=O)OC(C)C (stereo unspecified) | inactive | 
36 | CNC(=O)Oc1cccc2ccccc12 | inactive | 
